# Data published in the supplement of paper PMC12636033.
# ± gives the standard deviation of the averaged measurements. The full ranking holds about 33,000 sequences; the median of “E-score (rank enrichment, -0.5 to 0.5)” is about -0.0075, and the highest 2% start at about 0.23. For the sample, the highest values were picked, then their nearest neighbours and some sequences at random.
# System: WT Max(13-93) synthetic (M65Nle)
# Experiment: PBM 8-mer E-score (E-score (rank enrichment, -0.5 to 0.5)); higher = stronger preferential binding
# Experimental: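 Protein binding microarray (universal PBM chip covering all 10-mers in fixed probe flanks) with chemically synthesized human Max(13-93) bHLH-LZ analogs (not full-length Max) bearing noncanonical residues (hArg, Tha, Aib, Nle at 65) and aromatic Cys staples. Read-out per 8-mer (and its reverse complement): E-score (rank-based enrichment, -0.5 to 0.5) and Z-score of median probe intensity.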
row,Sequence,PBM 8-mer E-score
1,GTTCTCGA,0.0864 ± 0.12
2,GATAATAA,0.137 ± 0.092
3,ACTGCATA,0.0165 ± 0.043
4,AAAGCGGT,0.0199 ± 0.011
5,CAACACGC,0.195 ± 0.0099
6,ACATAAAG,0.197 ± 0.04
7,ACTACACG,0.139 ± 0.041
8,CCAGCGGA,-0.175 ± 0.022
9,CTATTACA,0.14 ± 0.048
10,CTACTAAC,0.279 ± 0.095
11,CACTCCAA,-0.103 ± 0.025
12,CGGCCAGA,-0.212 ± 0.006
13,ATGAATGC,0.114 ± 0.14
14,AAGTGACT,-0.00483 ± 0.05
15,AAGTGTCA,0.0618 ± 0.14
16,ATCATAAG,0.172 ± 0.039
17,CTTATGAA,0.0318 ± 0.11
18,CTCCTGTC,-0.0511 ± 0.018
19,CGTATTCA,-0.00816 ± 0.064
20,TCACGTCA,-0.00158 ± 0.0094
21,CGAATAAA,0.0742 ± 0.027
22,CGATTAGC,-0.18 ± 0.11
23,GATGTTGA,0.0902 ± 0.11
24,ACGGGGTC,-0.061 ± 0.014
25,GAAAATGA,0.0385 ± 0.12

row,Sequence,PBM 8-mer E-score
1,GGCATGTA,0.135 ± 0.023
2,CACGTGGC,0.4858 ± 0.0018
3,ATGATGAG,0.0781 ± 0.012
4,AATGCAGG,0.087 ± 0.07
5,ACATAAAA,0.192 ± 0.085
6,AATAACTA,0.125 ± 0.0044
7,AGGGCCGA,0.0332 ± 0.068
8,AAGGCTCT,-0.0744 ± 0.037
9,ACGTGTTG,0.378 ± 0.067
10,ATTTGTTC,0.241 ± 0.11
11,CTGATTTA,0.0789 ± 0.0019
12,CATAAGCG,-0.0132 ± 0.16
13,ATGTTAAC,0.291 ± 0.035
14,CCCCCATC,0.0485 ± 0.11
15,CTAAATTA,0.0753 ± 0.031
16,CTACGTCC,-0.0109 ± 0.12
17,AACAAATA,0.235 ± 0.039
18,CAAAAAAA,0.248 ± 0.0035
19,CAAGCACC,-0.0769 ± 0.043
20,ACATGTGG,0.36 ± 0.049
21,ATCCATCG,-0.21 ± 0.014
22,ACATGGTA,0.277 ± 0.008
23,ATTATATG,0.176 ± 0.035
24,GACTACAC,0.0803 ± 0.16
25,CATGCTCA,0.281 ± 0.034

row,Sequence,PBM 8-mer E-score
1,GTGTGTTA,0.242 ± 0.099
2,ATAACACG,0.307 ± 0.0054
3,AACGTAGT,-0.0406 ± 0.12
4,ACCATGTA,0.162 ± 0.065
5,GACTAAAA,-0.0397 ± 0.075
6,ACAGGTTA,0.0367 ± 0.075
7,ACGGCCAT,-0.0405 ± 0.11
8,ATTAAACG,0.255 ± 0.023
9,TAAAGTAA,0.05 ± 0.016
10,GCTCCTCC,-0.127 ± 0.14
11,GCTTAGGA,-0.105 ± 0.036
12,ACCCAGAG,-0.0559 ± 0.026
13,CAAATTAC,0.177 ± 0.062
14,AAGTATAT,0.0964 ± 0.13
15,CATATACA,0.271 ± 0.067
16,ACCGCGTA,0.0537 ± 0.048
17,CAGCACCA,-0.0907 ± 0.0017
18,ATCAGACG,-0.142 ± 0.13
19,CAATAATC,0.00647 ± 0.1
20,AATGCCGC,-0.0772 ± 0.0051
21,ACAGTATA,0.134 ± 0.0089
22,CACGTGTA,0.4825 ± 0.0012
23,AATCATCT,-0.0255 ± 0.056
24,ACAATTCA,0.0972 ± 0.033
25,ATGTGCAC,0.29 ± 0.059

row,Sequence,PBM 8-mer E-score
1,AAGAACTA,0.204 ± 0.045
2,AGCTCAAA,-0.101 ± 0.07
3,AAACTACT,0.232 ± 0.034
4,GACGAACA,0.0177 ± 0.055
5,CTGCATTA,0.0253 ± 0.0015
6,AGGGAGCC,-0.227 ± 0.056
7,ACACGTAC,0.159 ± 0.044
8,GGATGATA,-0.00911 ± 0.064
9,ATAATTTC,0.0565 ± 0.03
10,AGGCCAAA,-0.0704 ± 0.025
11,ATGATGTA,0.197 ± 0.047
12,ACTGCAAT,-0.0126 ± 0.077
13,ATTGTCTC,-0.142 ± 0.088
14,CGCATGTA,0.0311 ± 0.051
15,ATAACCAG,0.113 ± 0.031
16,CCGATTAG,0.0704 ± 0.0021
17,AAGGCCCA,-0.0696 ± 0.03
18,CACACGTC,0.0446 ± 0.022
19,ATAATTAT,0.239 ± 0.0049
20,AGTACACG,0.233 ± 0.032
21,GCGCGCCC,0.00746 ± 0.051
22,AGGCGAAG,-0.078 ± 0.072
23,ACACATGA,0.186 ± 0.036
24,CAACTGCA,-9e-05 ± 0.065
25,AACATAAC,0.247 ± 0.07

row,Sequence,PBM 8-mer E-score
1,GACTGACA,-0.0306 ± 0.026
2,CATAAAAC,0.0726 ± 0.027
3,CCAACTCG,-0.00075 ± 0.037
4,CACGCGCG,0.224 ± 0.034
5,CGCCCGGA,-0.201 ± 0.068
6,AAGCTCTG,-0.144 ± 0.028
7,GCGTGTGA,0.201 ± 0.034
8,CAGGACGG,-0.162 ± 0.092
9,GGCGACTA,-0.0354 ± 0.12
10,ATGGTGCG,-0.0696 ± 0.06
11,CAACGTGG,0.172 ± 0.03
12,CTCGAATA,-0.174 ± 0.064
13,GTTTTGTA,0.248 ± 0.031
14,AATATGTC,0.0761 ± 0.1
15,AGGGTAGA,-0.0604 ± 0.015
16,GGACCGAC,-0.168 ± 0.097
17,ATGGTTTA,0.161 ± 0.047
18,CCCACGGC,-0.024 ± 0.17
19,ACCATGAT,0.136 ± 0.019
20,ACATGCAG,0.126 ± 0.044
21,CCGGCACG,-0.00989 ± 0.099
22,CGCTTCTA,-0.0256 ± 0.055
23,CAAGTGGG,0.0824 ± 0.037
24,GACCCGAA,-0.196 ± 0.14
25,AATTAAAT,0.253 ± 0.024

row,Sequence,PBM 8-mer E-score
1,GCATATGC,0.245 ± 0.008
2,AAGTCCGG,-0.0703 ± 0.083
3,CCGACCCG,-0.101 ± 0.18
4,CTGTATTA,0.138 ± 0.0022
5,CGTACAAC,0.112 ± 0.047
6,ACGCACAT,0.267 ± 0.02
7,GATCCAGC,-0.241 ± 0.017
8,AATAGAGG,0.00232 ± 0.055
9,ATATAAAT,0.26 ± 0.013
10,AATAATAG,0.14 ± 0.12
11,AAAACACA,0.128 ± 0.02
12,ACCGTTGA,-0.15 ± 0.014
13,CACACGAG,0.105 ± 0.0042
14,ATATTAAG,0.131 ± 0.02
15,GATACCAA,-0.0524 ± 0.022
16,CCGGCAAC,-0.301 ± 0.024
17,AGCCTGGA,-0.148 ± 0.017
18,AGATAACC,0.0122 ± 0.027
19,CAATAAAA,0.29 ± 0.011
20,GCTGCAGA,-0.00761 ± 0.073
21,CAAGCATG,0.24 ± 0.053
22,CTATGGTA,0.0296 ± 0.11
23,CCTCACAC,-0.0382 ± 0.027
24,AAGAACAG,0.137 ± 0.033
25,CTATTTAA,0.0374 ± 0.0014

row,Sequence,PBM 8-mer E-score
1,ATCATAAA,0.142 ± 0.15
2,ACGTGGTA,0.347 ± 0.069
3,AAACGCGT,0.0714 ± 0.1
4,GGCGTGCA,0.0504 ± 0.037
5,GGTATCTA,0.0126 ± 0.011
6,TAATAACA,0.131 ± 0.0072
7,ACACGCGA,0.157 ± 0.042
8,ACTAACCT,0.0869 ± 0.06
9,GACCCCTA,-0.156 ± 0.13
10,CAAGCATA,0.104 ± 0.034
11,AAAAACGA,0.25 ± 0.03
12,CATGTGAA,0.249 ± 0.059
13,AACAATAT,0.252 ± 0.089
14,CCGTGGGA,-0.15 ± 0.023
15,ACACGTGG,0.4934 ± 0.00068
16,TACATGAA,0.11 ± 0.053
17,AATGCATA,0.206 ± 0.12
18,AGTCTGTG,-0.264 ± 0.097
19,ACATTTTA,0.297 ± 0.048
20,CACATGTA,0.379 ± 0.0071
21,AATATTAA,0.263 ± 0.014
22,AGATTACC,-0.00321 ± 0.065
23,ATAATGCA,0.161 ± 0.072
24,CAATCCAG,0.0833 ± 0.0029
25,AGTCTGGC,-0.226 ± 0.12

row,Sequence,PBM 8-mer E-score
1,CCGCGTGC,0.268 ± 0.051
2,AAATATGA,0.261 ± 0.023
3,AAGAACAC,0.156 ± 0.11
4,ATATTACG,0.241 ± 0.0048
5,CTGTGCAC,-0.091 ± 0.017
6,TAGCTGGA,-0.111 ± 0.035
7,AAGCATGA,0.152 ± 0.064
8,CTGTGATA,-0.0471 ± 0.032
9,AAAACATT,0.147 ± 0.033
10,CCGTGATC,-0.0695 ± 0.058
11,GAAGCTCA,-0.152 ± 0.13
12,AACGTAAT,0.248 ± 0.037
13,CGCGGCAA,-0.139 ± 0.079
14,AAATTACG,0.0856 ± 0.02
15,TACTTGGA,0.0409 ± 0.043
16,CCGTGACA,0.00228 ± 0.054
17,ACGTGCTA,0.311 ± 0.019
18,AGATACAT,0.245 ± 0.022
19,GTATAATA,0.194 ± 0.011
20,ACGTGGCC,0.247 ± 0.0096
21,AGGTGTCC,-0.128 ± 0.054
22,ATTGAAAA,0.254 ± 0.087
23,ACGTGCCC,0.247 ± 0.032
24,AAATCGAT,-0.116 ± 0.11
25,ATGCGCAC,0.102 ± 0.09

row,Sequence,PBM 8-mer E-score
1,CAATAACA,0.193 ± 0.046
2,CCAGGTAG,-0.0484 ± 0.088
3,CGGGCGAA,-0.0278 ± 0.057
4,ATAAAGTC,0.258 ± 0.062
5,ATAATTAG,0.237 ± 0.16
6,ATTACCCA,0.146 ± 0.11
7,CAAAATGG,0.116 ± 0.0099
8,TATGACAA,0.22 ± 0.013
9,ACGGGCTG,-0.16 ± 0.005
10,GCCTCCCA,-0.155 ± 0.12
11,CACGTGAC,0.4879 ± 0.0015
12,ACAATTGC,0.129 ± 0.021
13,AAGTGTGG,0.0251 ± 0.043
14,ACTGAGAC,-0.109 ± 0.043
15,ATCATATC,0.134 ± 0.044
16,AGACCTCA,-0.0265 ± 0.028
17,TCATGCAA,0.174 ± 0.02
18,GCTACTTA,0.0733 ± 0.061
19,AAAGGATG,0.0585 ± 0.087
20,CACCTGAA,0.166 ± 0.075
21,AGGCGCTG,-0.0811 ± 0.026
22,CTAGGTCC,-0.172 ± 0.12
